Sampled rows, rich in hits. Any-hit rate of the full collection: about 9.2%.
ELG1 repair inh – qHTS screen for small molecules that inhibit ELG1-dependent DNA repair in human embryonic kidney (HEK293T) cells expressing luciferase-tagged ELG1; HEK293T ELG1-luciferase reporter, luminescence, 16 h; DNA damage induced by 5-fluorouridine; Potency, µM (top dose mostly 46.1 µM), without a hit: top-dose activity change, negative = inhibition, usual class: inhibitors; 330,000 tested, 2.3% active; also: % is scaled to controls: 0 for no effect and ±100 for the full control effect; nearly all actives have a fitted effect of over 55% in size
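5-Fluorouridine DNA damage + compound/DMSO, 2,000 cells/well, 16 h, 37 °C/5% CO2. ONE-Glo, 30 min RT, luminescence. Readout = decrease in reporter signal.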
ELG1 genotoxic – qHTS screen for small molecules that induce genotoxicity in human embryonic kidney (HEK293T) cells expressing luciferase-tagged ELG1; HEK293T ELG1-luciferase reporter, luminescence, 16 h; Potency, µM (doses to about 46 µM), without a hit: at the highest dose activity change, positive = activation, most hits filed as activators; 330,000 tested, 1.3% active; also: % of control where 0% means no effect; nearly all actives have a fitted effect of over 60% in size
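After overnight (16 hr) compound treatment at 37 °C, ELG1-luciferase HEK293T cells were lysed with ONE-Glo; luminescence quantified 30 min later at room temperature.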
SMN2 splice up – qHTS Assay for Enhancers of SMN2 Splice Variant Expression. HEK293 SMN2-luciferase splicing reporter, luminescence, 30-36 h. 210,000 tested, 2.8% active. Potency, µM (highest dose often 46.1 µM), for inactives: top-dose activity change, positive = activation, usual class: activators; also: % of control where 0% means no effect; nearly all actives have a fitted effect of over 55% in size
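qHTS luciferase splicing reporter: luminescence rises when SMN2 exon 7 is included in transfected HEK293 cells. Compound exposure lasted 30-36 h at 37C, with 4.5 mM final sodium butyrate as control, followed by a ONE-Glo read.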
NPC1 prom act – qHTS Assay for NPC1 Promoter Activators | Huh7 NPC1 promoter luciferase reporter, 24 h | Potency, µM (highest dose often 9.22 µM), without a hit: top-dose activation, usual class: activators | 320,000 tested, 2.4% active; also: % of control where 0% means no effect; nearly all actives have a fitted effect of over 60% in size
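Stably transfected Huh7 (NPC1 promoter→luciferase), 1500 cells/well in Opti-MEM + 10% FBS, 2 h settle, then compound 24 h at 37 °C. Luminescence after 10 min with Amplite reagent.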
Rab9 promoter act – qHTS Assay for Rab9 Promoter Activators; Huh7 Rab9 promoter-luciferase reporter, luminescence, 24 h; Potency, µM (titrated, usually from 9.22 µM), for inactives: at the top dose activation, negative = inhibition, hits mostly activators; 320,000 tested, 2.8% active; AID 485297, 2010; also: % of control where 0% means no effect; nearly all actives have a fitted effect of over 60% in size
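Steps: seed 1500 Huh7 Rab9-luc cells per well, rest 2 h at 37 °C; add compound in DMSO; incubate 24 h; add luciferase reagent, 10 min ambient; read luminescence.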
FLuc counter – qHTS profiling assay for firefly luciferase inhibitor/activator using purifed enzyme and Km concentrations of substrates (counterscreen for miR-21 project). 360,000 tested, 6.9% active. Luciferin 4-monooxygenase (Photinus pyralis), P08659. purified FLuc, Km substrates, luminescence inhibition. AID 588342, 2011. Potency, µM (highest dose often 57.5 µM), without a hit: at the highest dose activity change, negative = inhibition, actives largely listed as inhibitors;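 also: plate controls were vehicle for no effect and reference inhibitor for full effect; nearly all actives have a fitted effect of over 55% in size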
Target sequence (P08659 whole entry, looked up): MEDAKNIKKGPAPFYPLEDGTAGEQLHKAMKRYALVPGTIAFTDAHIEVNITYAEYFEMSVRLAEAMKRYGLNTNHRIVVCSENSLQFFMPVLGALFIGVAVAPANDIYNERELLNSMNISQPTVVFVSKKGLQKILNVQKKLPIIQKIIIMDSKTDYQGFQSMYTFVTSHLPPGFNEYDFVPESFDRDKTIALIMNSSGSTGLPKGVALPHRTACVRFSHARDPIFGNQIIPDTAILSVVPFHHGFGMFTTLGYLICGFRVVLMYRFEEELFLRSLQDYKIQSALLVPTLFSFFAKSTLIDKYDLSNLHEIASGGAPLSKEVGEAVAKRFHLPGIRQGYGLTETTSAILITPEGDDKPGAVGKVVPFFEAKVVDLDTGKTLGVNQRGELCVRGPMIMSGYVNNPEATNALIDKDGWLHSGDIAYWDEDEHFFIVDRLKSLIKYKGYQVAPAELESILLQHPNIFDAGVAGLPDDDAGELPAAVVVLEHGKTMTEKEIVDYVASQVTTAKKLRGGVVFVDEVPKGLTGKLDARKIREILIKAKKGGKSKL
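Biochemical qHTS of compounds, final roughly 60 µM downward over six points, against 10 nM purified firefly luciferase using Km concentrations of substrates (10 uM D-luciferin, 10 uM ATP) in Tris acetate pH 7.5 buffer; luminescence output.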
Starred values were filed as active, the others as inactive; ? = inconclusive; nt = no result shown; [ ] = dose if it differs, or a comment. Calls follow the shape of the dose curve; as a rule, active = well fitted curve in the direction sought with a large enough effect; inconclusive = small, poorly fitted or top-dose-only effect, or another doubt; inactive = no such curve, though single readings can be large; an effect the other way counts as inactive or inconclusive. Potency is read from the fitted curve at half-maximal effect.

SMILES | ELG1 repair inh | ELG1 genotoxic | SMN2 splice up | NPC1 prom act | Rab9 promoter act | FLuc counter
COc1ccc(C)cc1Nc1nc2c(S(=O)(=O)c3cc(C)ccc3C)nnn2c2ccsc12 | nt | nt | nt | nt | nt | -1.4%
O=C(COc1ccc(-c2ccccc2)cc1)Nc1cccnc1 | ? | 16.6% | nt | -11.5% | -3.2% | 5.36µM*
Cc1ccccc1NC(=O)CSc1c(C(C)C)cnc2c1c(=O)n(C)c(=O)n2C | nt | nt | nt | nt | nt | -6.0%
Cc1ccc(NC(=O)/C=C/c2ccc(Cl)cc2)nc1 | 11.8% | 6.3% | 27.9% | 5.6% | ? | ?
COc1ccc(OC)c2sc(NC(=O)c3cccc(N4C(=O)CCC4=O)c3)nc12 | -2.9% | 14.1% | nt | -1.0% | 0.3% | 2.2%
CCCCCN1C=CC(=C2C(=O)c3ccccc3C2=O)C=C1 | ? | -12.6% | -100.3% | 0.126µM* | 0.0158µM* | 0.0675µM*
O=C(NCc1ccc(Cl)cc1)C1CCCN(c2nc3ccccc3n3cccc23)C1 (stereo unspecified) | nt | nt | nt | nt | nt | 3.2%
O=C(N/N=C/c1cccs1)c1cc(-c2cccc3ccccc23)n[nH]1 | -1.5% | 15.0% | ? | 0.7% | 26.1% | 19µM*
Cc1ccc2nc(NC(=O)COc3ccc(F)cc3)sc2c1 | nt | nt | nt | nt | nt | 1.8%
CCCc1ccc(C(C)NC(=S)NC2CCCCC2)cc1 (stereo unspecified) | -13.7% | -4.8% | nt | -1.4% | -1.0% | 1.0%
Cc1c(C(=S)Nc2ccccc2)cnn1-c1ccc([N+](=O)[O-])cc1 | ? | -3.5% | -7.9% | -1.3% | -3.6% | -10.9%
COc1ccc(OC)c(CCNC(=O)Cn2nc(C)c3c(C)n(-c4ccccc4)nc3c2=O)c1 | 7.3µM* | -5.5% | nt | -2.8% | -6.4% | 2.1%
CC(=O)N(c1nnc(-c2ccc(C)cc2)s1)C1CCCC1 | ? | ? | nt | -0.4% | ? | 13.5µM*
COc1ccc(CNC(=O)C(c2ccc(C)cc2)N(Cc2cccs2)C(=O)c2ccc3c(c2)OCCO3)cc1 (stereo unspecified) | ? | -3.1% | -28.9% | 3.9% | 8.9% | 0.9%
O=C(c1cc(-c2ccccc2)nc2ccccc12)N1CCCC1 | 7.6% | -5.7% | nt | 2.2% | -0.5% | ?
CC(C)NC(=O)c1onc(CSc2cccc3ccccc23)c1C(=O)O | -1.0% | -4.1% | -1.8% | 1.0% | -4.9% | 26.9µM*
CCOc1ccccc1CNC(=O)C1CCN(S(=O)(=O)c2ccc3c(ccn3C)c2)CC1 | nt | nt | nt | nt | nt | -8.7%
CCOc1ccc(NC(=O)c2ccccc2O)cc1 | ? | ? | 3.16µM* | 1.41µM* | 1.58µM* | 0.536µM*
COc1ccccc1-c1cc2nc(C)cc(C)n2n1 | 23.8% | ? | nt | 26.6% | 17.6% | 15.1µM*
Cc1ccc2nc(-c3ccc(NC(=O)c4ccc(N)cc4)c(S(=O)(=O)O)c3)sc2c1 | nt | nt | 3.98µM* | nt | nt | nt
COc1ccc(Cl)cc1NC(=O)c1cc2ccccn2n1 | nt | nt | nt | nt | nt | -2.2%
CCCSc1ncc(Cl)c(C(=O)N2CCN(c3ccc(OC)cc3)CC2)n1 | nt | nt | -32.9% | nt | nt | -11.5%
COc1ncc2nc(-c3ccc(F)cc3)c(=O)n(CCC#N)c2n1 | nt | nt | -2.8% | nt | nt | nt
CCN(CC)S(=O)(=O)c1ccc(N2CCOCC2)c(NC(=O)COc2ccccc2C)c1 | 5.8µM* | -2.1% | nt | -0.1% | -4.3% | 4.2%
